The values below come from PubChem BioAssay (NCATS).

The nature of assay [1]: S16 Schwann cell PMP22 intronic element firefly luciferase assay (AID 624032). Also: nearly all actives have a fitted effect of over 30% in size. Also: potency is read from the fitted curve at half-maximal effect. The method, boiled down:
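Rat S16 Schwann cells stably carrying firefly luciferase driven by a PMP22 intronic element, in 10% FBS, treated 24 h at 37 C. ONE-Glo luminescence normalized to PTC124 control and DMSO (0%); curves classed by r2, magnitude and activity.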

The target of assay [2] is Glutaminase kidney isoform, mitochondrial (Homo sapiens) (UniProt O94925). In words: qHTS for Inhibitors of Glutaminase (GLS): LOPAC Validation (AID 624146).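 Also: glutamate product detected by oxidase and peroxidase coupled Amplex red fluorescence gain; series mostly up to about 46 µM; % is scaled to controls: 0 for no effect and ±100 for the full control effect; nearly all actives have a fitted effect of over 60% in size.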 A digest of the protocol:
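Human kidney-isoform GLS in 45 mM KH2PO4 pH 8.2, 0.02% Tween-20, with compound, started with 1mM L-Glutamine (added stock). Glutamate oxidase/HRP/Amplex red coupled fluorescence read at start and after 30 min at RT.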
In general terms: Quantitative high-throughput screening tests each substance at several concentrations.

Assay [3] in a line: qHTS of Trypanosoma Brucei Inhibitors: LOPAC Validation (AID 624147). Also: 0% is about no effect. The method, boiled down: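 Luminescent Kinase-Glo Plus end-point after 45 min room-temperature reaction of T. brucei pyruvate kinase started with 130 uM ADP (final). Buffer TEA 50 mM pH 7.2 with KCl, MgCl2, BSA, Tween-20; titration-based qHTS with fitted concentration-effect curves.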
For assay [4], the target named is Glucagon-like peptide 1 receptor (Homo sapiens) (UniProt P43220). As to the kind of experiment: qHTS of GLP-1 Receptor Agonists: LOPAC Validation (AID 624148).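 Also: 0% is about no effect; higher luminescence signal means agonism.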 A digest of the protocol:
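HEK293 cells stably co-expressing GLP-1R and a cAMP-responsive luciferase reporter, plated 12 hours before compound, then incubated 4-6 hr at 37 deg C. Luminescence read 12 min after detection reagent.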

A short description of assay [5]: qHTS of Nrf2 Activators: LOPAC Validation (AID 624149). Also: 0% is about no effect. A digest of the protocol:
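AREc32_Fluc cells, 1000/well in OPTI-MEM with 5% FBS, grown overnight, then exposed to compounds for 24 hr at 37 deg C, 5% CO2. ARE-driven firefly luciferase read by Steady-Glo luminescence after 30 min at RT.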

The nature of assay [6]: qHTS assay for small molecule agonists of the antioxidant response element (ARE) signaling pathway (AID 651741; active = well fitted activation curve with a large enough effect in the signal ratio; the % refers to the signal ratio; also: % of control where 0% means no effect). The method, boiled down: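 CellSensor ARE-bla HepG2 cells (2,000/well) carrying ARE-driven beta-lactamase, exposed 16 h at 37 C. LiveBLAzer B/G FRET substrate added for 2 h at room temperature; fluorescence intensity read.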
Assay [7] can be described thus: qHTS assay for small molecule activators of the p53 signaling pathway (AID 651743; active = well fitted activation curve with a large enough effect in the signal ratio, not every such curve was filed as active; the % refers to the signal ratio; also: series mostly up to about 92 µM; % of control where 0% means no effect). Particulars: HCT-116 p53RE-bla, beta-lactamase FRET ratio, 16 h; hits give high values. The method, boiled down: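 p53RE-bla HCT-116 cells carrying a beta-lactamase reporter under p53 response elements were exposed to compounds for 16 hours at 37 C. Reporter activity read as fluorescence after 2 hours at room temperature with LiveBLAzer B/G FRET substrate.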

A short description of assay [8]: qHTS assay for small molecule activators of the nuclear factor-kappa B (NF-kB) signaling pathway (AID 651749; active = well fitted activation curve with a large enough effect in the signal ratio; the % refers to the signal ratio; also: series mostly up to about 77 µM; % of control where 0% means no effect). The following applies: NF-kB-bla ME-180 cells, beta-lactamase FRET ratio, 16 h; activation: hits give high values. The method, boiled down: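 NF-kB-bla ME-180 cells carrying a beta-lactamase reporter under an NF-kB response element, 2,000 cells/well, exposed to compound for 16 hr at 37C; FRET-based beta-lactamase fluorescence read-out of pathway activation.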

Assay [9] has as its target Tumor necrosis factor (Homo sapiens) (UniProt P01375). In words: qHTS assay to identify small molecules that stimulate Tumor Necrosis Factor-alpha (TNF-alpha) secretion (AID 651757; active = well fitted curve in the direction sought with a large enough effect in the signal ratio; the % refers to the signal ratio; also: 0% is about no effect). The method, boiled down: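 THP-1 cells (3000/well) exposed to compounds 17 hrs at 37 C. Secreted TNF-alpha detected by HTRF with cryptate- and XL665-labeled anti-TNF-alpha antibodies after 3 hr at room temperature.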

Assay [10] is described as follows: S16 Schwann cell PMP22 intronic element beta-lactamase assay (AID 624044; calls by dose curve;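 also: 0% = DMSO and -100% = potassium clavulanate positive control; nearly all actives have a fitted effect of over 15% in size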). A digest of the protocol:
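Rat S16 Schwann cells with beta-Lac driven by a PMP22 intronic element, compound-treated 24 h at 37 °C. LiveBLAzer FRET B/G read: 460 nm normalized to potassium clavulanate vs DMSO; 535 nm FRET as viability; concentration-effect curves classified.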

“And” between values parts separate entries of the source, which are not always exact repeats. Identical values can stand only once. A number with no mark means an inactive call. Records with an inconclusive call do not appear. The source made the active and inactive calls. Unless noted, calls follow the shape of the dose curve; as a rule, active = well fitted curve in the direction sought with a large enough effect; inconclusive = small, poorly fitted or top-dose-only effect, or another doubt; inactive = no such curve, though single readings can be large; an effect the other way counts as inactive or inconclusive.

Chain of Glutaminase kidney isoform, mitochondrial (Homo sapiens) (O94925 whole entry, looked up, canonical isoform): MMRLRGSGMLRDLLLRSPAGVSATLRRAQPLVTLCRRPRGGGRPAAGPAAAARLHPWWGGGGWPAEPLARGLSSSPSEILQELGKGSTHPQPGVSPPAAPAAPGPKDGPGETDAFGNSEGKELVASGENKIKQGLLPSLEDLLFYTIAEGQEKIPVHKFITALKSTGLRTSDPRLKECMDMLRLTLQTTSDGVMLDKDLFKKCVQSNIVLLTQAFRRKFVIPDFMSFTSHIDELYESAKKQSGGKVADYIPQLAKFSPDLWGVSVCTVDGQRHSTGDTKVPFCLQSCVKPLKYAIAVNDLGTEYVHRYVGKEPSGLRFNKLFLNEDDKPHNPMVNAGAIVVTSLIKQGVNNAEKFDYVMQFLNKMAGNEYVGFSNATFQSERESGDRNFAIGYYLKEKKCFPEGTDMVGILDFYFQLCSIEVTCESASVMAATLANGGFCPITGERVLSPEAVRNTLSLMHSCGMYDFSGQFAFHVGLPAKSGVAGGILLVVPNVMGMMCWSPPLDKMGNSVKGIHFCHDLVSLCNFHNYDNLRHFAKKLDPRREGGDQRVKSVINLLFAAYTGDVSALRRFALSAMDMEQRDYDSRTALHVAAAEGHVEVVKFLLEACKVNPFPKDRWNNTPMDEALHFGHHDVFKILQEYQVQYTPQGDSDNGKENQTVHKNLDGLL
Chain of Glucagon-like peptide 1 receptor (Homo sapiens) (P43220 whole entry, looked up): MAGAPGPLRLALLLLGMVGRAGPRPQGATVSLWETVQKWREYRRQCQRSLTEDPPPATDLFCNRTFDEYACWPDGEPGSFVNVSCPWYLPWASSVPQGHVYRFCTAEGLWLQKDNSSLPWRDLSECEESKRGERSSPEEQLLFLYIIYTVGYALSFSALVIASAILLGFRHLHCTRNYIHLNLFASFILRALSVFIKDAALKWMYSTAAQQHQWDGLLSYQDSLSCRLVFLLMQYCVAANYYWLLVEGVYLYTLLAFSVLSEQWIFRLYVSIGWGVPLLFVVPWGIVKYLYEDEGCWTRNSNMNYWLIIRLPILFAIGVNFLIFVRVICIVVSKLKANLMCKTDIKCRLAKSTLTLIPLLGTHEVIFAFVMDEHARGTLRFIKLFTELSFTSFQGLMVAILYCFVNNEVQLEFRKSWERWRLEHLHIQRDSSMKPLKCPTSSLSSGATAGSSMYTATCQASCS
Chain of Tumor necrosis factor (Homo sapiens) (P01375 whole entry, looked up): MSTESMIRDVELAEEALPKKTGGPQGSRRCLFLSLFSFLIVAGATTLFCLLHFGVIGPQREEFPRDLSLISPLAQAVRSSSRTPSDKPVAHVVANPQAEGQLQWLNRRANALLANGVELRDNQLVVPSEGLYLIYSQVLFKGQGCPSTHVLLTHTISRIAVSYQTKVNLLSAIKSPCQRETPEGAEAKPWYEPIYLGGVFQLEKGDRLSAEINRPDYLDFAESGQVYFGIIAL

On to `C[C@]12C[C@H](O)[C@H]3[C@@H](CCC4=CC(=O)CC[C@@]43C)[C@@H]1CC[C@@H]2C(=O)CO`, for which the Potency result in [1], in assay [2] and in assay [6] was “inactive” throughout. Also, the compound was called inactive in assay [3], in assay [4], in assay [5] and in assay [9]. Besides, the activation in assay [7] is -3.81% and -1.82%; in assay [8] it was -1.35% and 0.404%.
Consider `C[C@](N)(Cc1ccc(O)cc1)C(=O)O`, for which the Potency entry in assay [1] and in assay [2] was “inactive” throughout. The outcome in assay [3], in assay [4] and in assay [5] was inactive.
Consider `Cc1cc(CC(=O)O)n(C)c1C(=O)c1ccc(Cl)cc1`, for which the Potency result in assay [1] was “inactive”. Also, the activation in [7] is -3.75%.
In the case of `COc1ccc2c(c1)C(=O)N(CCc1ccc(S(=O)(=O)NC(=O)NC3CCCCC3)cc1)C(=O)C2(C)C`, in assay [10], the Potency entry was “inactive”.
On to `COCCOC(=O)C1=C(C)NC(C)=C(C(=O)OC/C=C/c2ccccc2)C1c1cccc([N+](=O)[O-])c1` (stereo not drawn), for which the Potency in [1] was 7.21 µM (active). Further, the Potency entry in [10] and in assay [2] was “inactive” throughout. The outcome in assay [3], in [4] and in assay [5] was inactive.
Take `CC12CCC(CC1)C(C)(C)O2`: the Potency result in assay [1] and in assay [6] was “inactive” each time. The activation in assay [7] was -1.89%. In addition, in [9], the call was inactive.
Take `O=C(O)c1ccccc1O`: the Potency entry in assay [1] and in [10] was “inactive” in each case.
Regarding `CNCCCC1c2ccccc2C=Cc2ccccc21`, in [1], the Potency was 12.3 µM (active). Further, the Potency result in assay [2] is “inactive”. Besides, the result in assay [3], in [4] and in assay [5] was inactive.
Consider `C#CCN(C)Cc1ccccc1`, for which the Potency result in assay [1] and in [2] was “inactive” throughout. Moreover, the compound was called inactive in assay [3], in [4] and in [5].
With `CC[C@@]1(c2ccccc2)NC(=O)N(C)C1=O`, the Potency entry in [1] and in [10] was “inactive” in each case.
As to `CCCCCCCCCCCCCCCC(=O)NCCO`, the Potency entry in assay [1], in [10] and in [2] was “inactive” throughout. Also, the compound was called inactive in [3], in assay [4] and in assay [5].
For the compound `CCN(CC)CCNC(=O)c1cc(Cl)c(N)cc1OC`, the Potency result in assay [1], in assay [10] and in assay [2] was “inactive” in each case. Also, the result in [3], in assay [4] and in assay [5] was inactive.
